The source of these data is paper PMC4336329 (PLoS ONE, 2015).

The whole screen tested about 310,000 compounds, of which about 14,000 (4.5%) showed an effect of 50% or more. The effect is printed as a negative number. The sample as a whole holds a higher share of strong results than the screen did.
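Note: peak tail current of the secondary pulse compared with the same well before compound.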

Chain of human ether-à-go-go-related gene (hERG) potassium channel (Q12809 whole entry, looked up): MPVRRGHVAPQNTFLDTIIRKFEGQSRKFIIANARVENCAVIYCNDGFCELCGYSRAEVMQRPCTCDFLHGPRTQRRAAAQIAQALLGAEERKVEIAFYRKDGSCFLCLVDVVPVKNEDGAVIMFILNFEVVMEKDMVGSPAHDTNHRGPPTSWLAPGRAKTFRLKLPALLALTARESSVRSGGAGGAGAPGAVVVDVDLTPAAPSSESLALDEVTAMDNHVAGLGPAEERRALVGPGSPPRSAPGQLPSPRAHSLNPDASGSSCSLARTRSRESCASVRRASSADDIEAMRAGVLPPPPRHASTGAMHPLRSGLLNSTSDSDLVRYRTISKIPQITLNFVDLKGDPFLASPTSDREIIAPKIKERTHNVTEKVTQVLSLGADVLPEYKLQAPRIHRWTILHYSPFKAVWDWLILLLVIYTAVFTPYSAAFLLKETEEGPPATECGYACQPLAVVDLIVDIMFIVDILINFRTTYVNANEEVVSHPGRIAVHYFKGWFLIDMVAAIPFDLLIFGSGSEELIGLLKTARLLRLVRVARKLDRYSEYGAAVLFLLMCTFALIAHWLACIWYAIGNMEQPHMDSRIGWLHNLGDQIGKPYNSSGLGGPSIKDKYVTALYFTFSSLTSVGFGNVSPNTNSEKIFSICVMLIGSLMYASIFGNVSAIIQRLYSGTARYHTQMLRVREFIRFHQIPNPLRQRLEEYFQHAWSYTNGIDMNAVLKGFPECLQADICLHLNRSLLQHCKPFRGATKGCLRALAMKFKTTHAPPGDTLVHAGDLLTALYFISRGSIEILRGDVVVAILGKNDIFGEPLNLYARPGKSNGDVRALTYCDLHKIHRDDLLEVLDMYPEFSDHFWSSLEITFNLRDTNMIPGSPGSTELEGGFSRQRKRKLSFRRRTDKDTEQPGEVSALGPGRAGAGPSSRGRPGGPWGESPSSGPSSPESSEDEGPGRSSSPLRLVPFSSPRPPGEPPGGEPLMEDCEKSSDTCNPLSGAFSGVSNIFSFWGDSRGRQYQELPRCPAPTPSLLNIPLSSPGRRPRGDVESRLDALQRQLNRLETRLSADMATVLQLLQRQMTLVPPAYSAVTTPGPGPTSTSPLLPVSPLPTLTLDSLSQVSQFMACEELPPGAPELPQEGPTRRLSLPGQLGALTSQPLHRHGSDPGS

This assay addresses human ether-à-go-go-related gene (hERG) potassium channel (human, UniProt Q12809). Nature of the assay: primary screen, population patch clamp on CHO cells stably expressing hERG; higher = less effect of the substance.
Turning to `CC(C(=O)N1CCc2ccccc21)N1CCc2ccccc2C1` (stereo not shown), the “hERG current change (%, negative = inhibition) at 10uM” value is on record as -18.9%.
Then `CC[n+]1ccccc1/C=C1\Sc2ccc(C)cc2N1C.[I-]`, with -62.5%; and `Cc1noc(C)c1COc1ccc(C(=O)OCC(=O)N2CC(=O)Nc3ccccc32)cc1`, with 4.54%; and `Cc1ccc(C2c3[nH]c4ccccc4c3C[C@H]3C(=O)N(c4ccccc4C(=O)NCCN4CCOCC4)C(=O)N23)cc1` (stereo partly shown), with -24.9%.
Under `Cc1cc(C)cc(C(=O)Nc2ccncc2)c1` stands 7.83%; under `Cc1ccc(NC(=O)COc2cccc(-n3cnnn3)c2)cc1[N+](=O)[O-]`, -0.307%.
On to `Cc1ccc(N(C(=O)C2CCC(=O)N2)C2(C(=O)NC3CCCC3)CCCCC2)cc1` (stereo not shown), for which the “hERG current change (%, negative = inhibition) at 10uM” value came to 0.218%.
Regarding `COc1ccc2nc(NC(=O)CS(=O)(=O)Cc3ccccc3)sc2c1`, the “hERG current change (%, negative = inhibition) at 10uM” value is 23.2%.
As to `Cc1c(C)n(C)c2ccc(C(=O)NCCCN3CCCCC3)cc12`, the “hERG current change (%, negative = inhibition) at 10uM” value was -17.2%.
Then `CCOc1cc2[nH]c(=S)n(CCC(=O)NCc3ccco3)c(=O)c2cc1OCC`, with 23.6%; and `O=C(NN1CCOCC1)c1ccc(F)cc1`, with 1.47%; and `CCOc1c2ccc(C(=O)NCCCCc3ccccc3)cc2nn1CC`, with -14.1%.
Under `Cc1ccc(C(=O)N/C(=C/c2ccccc2)C(=O)NCC2CCCO2)cc1` (stereo not shown) stands -21.7%; under `CC1=C/C(=C(/c2ccc(O)c(C)c2)c2ccccc2S(=O)(=O)[O-])C=CC1=O.[Na+]`, 3.9%; under `COc1cccc(OCCNS(=O)(=O)c2cccc([N+](=O)[O-])c2)c1`, -8.19%.
Under `COc1ccc(OC)c(NC2=C(Cl)C(=O)N(Cc3ccccc3)C2=O)c1` stands 5.06%; under `Cc1ccc2c(c1)C1CN(C)CCC1N2C(=S)Nc1ccc(OC(F)F)cc1` (stereo not shown), -55.1%.
In the case of `Cc1cc(C)n(C(=O)COc2ccccc2C)n1`, the “hERG current change (%, negative = inhibition) at 10uM” value is listed as -3.33%.
Under `CCC(C)c1ccc(NC(=S)N2CCCC2)cc1` (stereo not shown) stands 1.86%.
Consider `CC(C)C(=O)NC(Nc1cccc2cccnc12)C(Cl)(Cl)Cl` (stereo not shown), for which the “hERG current change (%, negative = inhibition) at 10uM” value stood at -17.8%.
Under `N#Cc1ccccc1Sc1ccccc1C(=O)NCC(c1ccco1)N1CCCC1` (stereo not shown) stands -27.9%.
Then `Cn1c(O)c(C=NCCN2CCN(C(=O)Nc3ccccc3)CC2)c(=O)n(C)c1=O`, with 13.1%; and `O=C(NCCc1c[nH]c2ccccc12)c1ccco1`, with 3.71%; and `CCCN1CCC(=O)N([C@H](CSc2ccc(OC)cc2)CC(C)C)CC1`, with -70.8%.
In the case of `O=C(N/N=C/c1ccc(O)cc1)c1csc2c1CCCC2`, the “hERG current change (%, negative = inhibition) at 10uM” value came out at -19.7%.
Then `O=C(CSc1nc2ccccc2c(=O)n1CC1CCCO1)NCc1ccc2c(c1)OCO2` (stereo not shown), with -30.2%; and `CCN1CCN(c2ccc(NC(=O)c3ccc(C#N)cc3F)cc2Cl)CC1`, with -72.1%; and `COc1ccc(CCN2CCCC(CN(C)Cc3cc(OC)ccc3OC)C2)cc1` (stereo not shown), with -69.1%.
`CCOC(=O)c1c(NC(=O)COC(=O)Cc2n[nH]c(=O)c3ccccc23)sc(C(=O)N(C)C)c1C`: the “hERG current change (%, negative = inhibition) at 10uM” value is reported as -2.24%.
Then `O=C(c1ccccc1)c1c[nH]c2ccccc12`, with 14.6%; and `Cn1cc(CN2CCCC(CO)(Cc3ccccc3)C2)cn1` (stereo not shown), with 4.27%; and `COc1ccc(/C=C(/NC(=O)c2ccccc2)C(=O)NC(Cc2c[nH]c3ccccc23)C(=O)O)cc1` (stereo not shown), with 14.5%.
Then `Cc1oc(-c2cccs2)nc1CSCC(=O)NC1CC1`, with -3.82%; and `Cc1ccccc1C(=O)NC1CCN(CC(=O)Nc2ccc3c(c2)OCCO3)CC1`, with 2.93%.
With `Cc1ccc(NC(=O)Nc2c(Cl)cccc2Cl)cn1`, the “hERG current change (%, negative = inhibition) at 10uM” value stood at 14%.
Then `CC1(CCc2ccc3c(c2)OCO3)NCCc2c1[nH]c1ccccc21.Cl` (stereo not shown), with -85.8%; and `CN(C)CCN(C(=O)c1ccc(S(=O)(=O)N(C)c2ccccc2)cc1)c1nc2cc3c(cc2s1)OCCO3.Cl`, with -1.95%; and `CCOC(=O)c1cnc2ccccc2c1NCCc1ccc(OC)c(OC)c1`, with -78.2%.
Under `O=C(CN1CCCCC1)Nc1cc(Cl)ccc1Oc1ccccc1` stands 12.5%; under `O=C(Nc1ccc(N2CCCC2)cc1)c1ccc(Br)o1`, -20.8%; under `Cc1ccc(N/C=C/C(=O)C(C)(C)C)c(O)c1`, -5.33%.
For `CC1(C)NC(=O)N(CC(=O)N2CCN(c3cccc(Cl)c3)CC2)C1=O`, the “hERG current change (%, negative = inhibition) at 10uM” value is given as -6.67%.
Then `O=C(Nc1ccc(N2CCN(C(=O)c3cccs3)CC2)cc1)c1cccc(F)c1`, with -62.6%; and `CC(=O)c1cccc(OCC(O)CN2CC=C(c3ccccc3)CC2)c1.O=C(O)C(=O)O` (stereo not shown), with -68.9%.
Under `CC1CCc2sc(C(=O)NCC(C)(C)N3CCOCC3)cc2C1` (stereo not shown) stands -32.6%.
Under `Clc1ccc(-c2nc(Cc3ccccc3)no2)cc1` stands 11.9%.
For the molecule `CCOCCCN(C)C1CCN(C(=O)c2oc3ccccc3c2NC(=O)Cc2cccc([N+](=O)[O-])c2)CC1`, the “hERG current change (%, negative = inhibition) at 10uM” value is on record as -75.3%.
Then `Cc1nc2cc(F)ccc2n1C1CCN(S(=O)(=O)c2ccccc2)CC1`, with -48.6%; and `CCC(C)NC(=O)C(=O)NCc1ccccn1` (stereo not shown), with 14.6%; and `Cc1ccc(C2CC(c3cccs3)=NN2C(=O)CSC2=NCCS2)cc1` (stereo not shown), with -2.21%.
Then `O=C(Nc1ccc(N2CCN(C(=O)c3ccc(Cl)cc3)CC2)cc1)c1cc2ccccc2o1`, with -0.396%; and `CC(=O)NC(=O)COC(=O)/C=C/c1c(C)nn(Cc2c(Cl)cccc2Cl)c1Cl`, with -2.82%.
Then `COc1ccc(CCNCc2ccccc2F)cc1.O=C(O)C(=O)O`, with -22.8%; and `COc1ccc(-c2cc(C(F)(F)F)n3ncc(C(=O)N(C)Cc4ccccc4)c3n2)cc1`, with -17%; and `Cc1[nH]nc(-c2ccc(OCc3cnn(-c4ccccc4)c3)c(C)c2O)c1Oc1ccccc1`, with 12%.
For `Cc1ccc(S(=O)(=O)N2CCC(C(=O)OCC(=O)NCCc3ccccc3)CC2)cc1C`, the “hERG current change (%, negative = inhibition) at 10uM” value is given as -8.07%.
Then `COCCn1nnnc1C(c1ccccc1)N1CCN(C(=O)c2ccco2)CC1.Cl` (stereo not shown), with 16.7%; and `CCC(C)N(C(=O)CN1C(=O)NC2(CCc3ccccc32)C1=O)C1CCS(=O)(=O)C1` (stereo not shown), with -3.41%.
For the molecule `CCN1CCCC1CNC(=O)c1csc2c1CCCC2` (stereo not shown), the “hERG current change (%, negative = inhibition) at 10uM” value is on record as -38.9%.
Then `CCN(CC(=O)Nc1ccc(NC(C)=O)cc1)C(=O)CCCSc1nc2ccccc2[nH]1`, with -0.716%; and `COc1ccc(OCC(=O)N2CCN(S(=O)(=O)c3ccccc3[N+](=O)[O-])CC2)cc1`, with -31.2%.
Then `Cc1cc(OCCCCCN2CCCC2)ccc1Cl.O=C(O)C(=O)O`, with -77.2%.
Then `CN(CC(=O)NCCc1ccc(F)cc1)Cc1ccccc1`, with -2.73%.
Consider `CCN(CC)S(=O)(=O)c1ccc(OC)c(NC(=O)CSc2cc(C)ccc2C)c1`, for which the “hERG current change (%, negative = inhibition) at 10uM” value was -13.3%.
Under `CN1C[C@@H]2C[C@@H](c3cccn3-c3nccs3)N3CCC[C@@]23C1=O` stands -19.2%; under `CS(=O)(=O)c1ccc(Cl)c(NC(=O)COC(=O)c2ccc(-n3cnnn3)cc2)c1`, -7.82%.
Then `O=C(NCc1ccccc1CN1CCCC1)C1CCN(S(=O)(=O)c2ccc(F)c(F)c2)CC1`, with -59.1%; and `CCN1/C(=C/C(C)=O)Sc2ccc(OC)cc21`, with -12.7%; and `C=CCC1(CC=C)CCCN1C(=O)C1CCC(=O)N(CCc2ccc(OC)cc2)C1` (stereo not shown), with -18.6%.
Then `CC(=O)C1=C(C)NC(SCC(=O)c2ccc(Cl)c(Cl)c2)=C(C#N)C1c1ccco1` (stereo not shown), with 5.27%; and `Cc1oc(-c2ccccc2F)nc1CN1CCC(C(=O)NC2CCCc3ccccc32)CC1` (stereo not shown), with -63.9%; and `CCN(CC)CCCNc1nc2ccccc2c2nc(-c3ccncc3)nn12`, with -56.6%.
Consider `CN(C)CCN(C(=O)c1ccc(Br)s1)c1nc2cc3c(cc2s1)OCCO3.Cl`, for which the “hERG current change (%, negative = inhibition) at 10uM” value is on record as -4.91%.
Then `CN1C2CCC1CC(NC(=O)c1cc(Cl)cc3[nH]cnc13)C2` (stereo not shown), with 4.12%; and `Cc1cccc[n+]1CCCCCCCCCC[n+]1ccccc1C.[Br-]`, with 37.8%.
In the case of `COC(=O)CCCNC(=O)c1ccc(OC2CCN(CCc3ccccc3)CC2)cc1`, the “hERG current change (%, negative = inhibition) at 10uM” value is given as -47.7%.
Then `Cn1c(SCC(=O)c2ccccc2)nnc1-c1cnccn1`, with 6.47%; and `O=C(CN1CCN(c2ccccc2O)CC1)NC(=O)NC1CCCC1`, with -0.609%.
With `CCc1ccc(OCC(=O)N(CC)CC)cc1`, the “hERG current change (%, negative = inhibition) at 10uM” value is reported as -55%.
`CCn1c(CCNC(=O)c2cccs2)nnc1SCC(=O)Nc1ccc(Cl)cc1`: the “hERG current change (%, negative = inhibition) at 10uM” value turned out to be -49.7%.
Then `COc1cccc(C(=O)C2CCCN(Cc3cccc4c3OCO4)C2)c1` (stereo not shown), with -49.4%.
Then `O=C(CSc1nnc2n1CCCN2)c1ccc([N+](=O)[O-])cc1`, with -49.8%.
Under `CCN(CC)C(=O)/C(=C/c1ccc2c(c1)OCO2)NC(=O)c1ccc(Br)cc1` stands -70.5%.
For the molecule `COc1ccc(CNCc2cn(-c3cccc(F)c3)nc2-c2ccc(C)o2)cc1`, the “hERG current change (%, negative = inhibition) at 10uM” value was -55.5%.
Turning to `Cc1cc2nc(N3CCN(C(=O)c4ccco4)CC3)sc2cc1C`, the “hERG current change (%, negative = inhibition) at 10uM” value turned out to be 0.152%.
Then `O=S(=O)(c1ccccc1)c1cnc(-c2ccccc2)nc1N1CCCC1`, with 41.8%.
Under `O=S(=O)(/C=C/c1ccccc1)N1CCN(c2nc(-c3cccnc3)nc3ccccc23)CC1` stands -23.6%; under `Cc1oc2c(c(C)cc3oc(=O)c(CC(=O)N[C@H](C(=O)O)C(C)C)c(C)c32)c1C`, 15.2%.
Consider `Cc1ccc(NC(=O)Cn2c(=O)cnc3ccccc32)cc1S(=O)(=O)N1CCCCC1`, for which the “hERG current change (%, negative = inhibition) at 10uM” value was -50.8%.
In the case of `CNC1=C(N(C(C)=O)c2ccc(Br)cc2)C(=O)c2ccccc2C1=O`, the “hERG current change (%, negative = inhibition) at 10uM” value is 11.5%.
Then `CC1CC(C)CN(c2nc(NCc3ccco3)nc(N)c2[N+](=O)[O-])C1` (stereo not shown), with -27.4%; and `COc1ccccc1-c1nn(-c2ccccc2)cc1C(=O)N1CCN(C(=O)c2ccco2)CC1`, with -36%.
Under `Cc1nnc2c(NC(C)C)nc3ccccc3n12` stands -26.8%.
Under `COc1cccc(-c2nnc(NC(=O)c3ccc4ncsc4c3)o2)c1` stands -8.13%.
